Structures are written as SMILES. Records with an inconclusive call do not appear. The source made the active and inactive calls. How the source made its calls, unless noted: active means hit-call score of the fitted dose curve at least 0.9, where 1 is the maximum; inactive means score below 0.9.

A short description of assay [1]: CCTE_Shafer_MEA_dev_firing_rate_mean: CCTE's Neural Network Formation Assay for Mean Firing Rate, Shafer Lab (AID 2284031). In short, it runs like this: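 Steps: seed rat cortical cells (1.5 x 10^5/well) with laminin on PEI-coated MEA; dose day 0; record DIV 5/7/9/12, full media and compound exchange after DIV 5 and 9 recordings; compute well-mean firing rate AUC.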

A short description of assay [2]: CCTE_Shafer_MEA_dev_per_burst_spike_percent: CCTE's Neural Network Formation Assay for Percent of Spikes in a Burst, Shafer Lab (AID 2284032). An outline of the steps: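 Value is trapezoidal AUC over recordings on days 5, 7, 9 and 12 of the well-mean fraction of spikes falling in single-electrode bursts; rat cortical cultures exposed continuously from plating, treatment renewed DIV 5 and 9, fitted downward against DMSO.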

Assay [3] is described as follows: CCTE_Shafer_MEA_dev_burst_rate: CCTE's Neural Network Formation Assay for Burst Rate, Shafer Lab (AID 2284042). In short, it runs like this:
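Rat primary cortical cultures on PEI/laminin MEA; compound from plating, re-dosed at DIV 5, 9 media change. Single-electrode bursts/recording length, well mean of active electrodes; AUC over DIV 5–12 recordings; loss-of-signal vs DMSO.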

Assay [4] in a line: CCTE_Shafer_MEA_dev_bursting_electrodes_number: CCTE's Neural Network Formation Assay for Number of Bursting Electrodes, Shafer Lab (AID 2284043; active means hit-call score of the fitted dose curve at least 0.9, where 1 is the maximum). An outline of the steps: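 Counted: electrodes with burst rate ≥1 per 2 min in each well. Cells: primary rat cortex, 1.5 x 10^5/well, on 16-electrode MEA wells. Exposure: DIV 0–12, compound renewed DIV 5 and 9. Recording days 5, 7, 9, 12; AUC vs DMSO baseline.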

A short description of assay [5]: CCTE_Shafer_MEA_dev_per_burst_interspike_interval: CCTE's Neural Network Formation Assay for Burst Interspike Interval, Shafer Lab (AID 2284044). An outline of the steps: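 Readout is the average time between spikes inside single-electrode bursts, taken as a well mean across bursting electrodes. Cortical neurons from rat developed networks on MEA plates under continuous 12-day exposure; recordings on days 5, 7, 9 and 12 were integrated by trapezoidal AUC.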

Assay [6] can be described thus: CCTE_Shafer_MEA_dev_burst_duration_mean: CCTE's Neural Network Formation Assay for Mean Burst Duration, Shafer Lab (AID 2284045). In short, it runs like this: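 Network-formation assay in primary rat cortical neurons; treatment spans twelve days of development. Mean burst duration per well is integrated by trapezoidal AUC and fitted in the loss-of-signal direction against DMSO baseline.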

Assay [7] can be described thus: CCTE_Shafer_MEA_dev_interburst_interval_mean: CCTE's Neural Network Formation Assay for Mean Interburst Interval, Shafer Lab (AID 2284046).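 Further: well-mean interburst interval of bursting electrodes as AUC over four recording days; curve fitted for decrease in interburst interval relative to DMSO.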 In short, it runs like this: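 Rat cortical neurons, 1.5 x 10^5 cells/well, 48-well MEA; compound from day 0 through DIV 12, media and treatment renewed DIV 5/9. Recordings DIV 5, 7, 9, 12; well-mean interburst interval → trapezoidal AUC, loss direction vs DMSO.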

A short description of assay [8]: CCTE_Shafer_MEA_dev_inter_network_spike_interval_mean: CCTE's Neural Network Formation Assay for Mean Inter-network Spike Interval, Shafer Lab (AID 2284047). An outline of the steps:
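Primary rat cortical neurons on PEI-coated 48-well MEAs (16 electrodes/well) were exposed from plating day 0 to DIV 12, with dosing renewed at DIV 5 and 9. Recordings at DIV 5, 7, 9, 12 were collapsed by trapezoidal AUC, loss-of-signal fit vs DMSO.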

A short description of assay [9]: CCTE_Shafer_MEA_dev_network_spike_number: CCTE's Neural Network Formation Assay for Number of Network Spikes, Shafer Lab (AID 2284048). In short, it runs like this: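 Extracellular recordings from 16-electrode wells track network formation in rat cortical cultures under continuous treatment from plating. The endpoint is network spike number, expressed as AUC across DIV 5–12 relative to DMSO vehicle.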

A short description of assay [10]: CCTE_Shafer_MEA_dev_network_spike_peak: CCTE's Neural Network Formation Assay for Mean Number of Electrodes in Network Spike, Shafer Lab (AID 2284049). In short, it runs like this:
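Continuous 12-day exposure of rat cortical cultures, starting at plating, on MEA plates. Endpoint: electrodes participating in network-spike peaks, AUC across DIV 5–12, DMSO as negative control.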

Assay [11] can be described thus: CCTE_Shafer_MEA_dev_spike_duration_mean: CCTE's Neural Network Formation Assay for Mean Spike Duration, Shafer Lab (AID 2284051).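 Further: mean network spike duration pooled as area under curve over DIV 5 to 12 recordings.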 An outline of the steps:
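Rat cortical primary cultures, 48-well MEA (16 electrodes/well); compound from plating, renewed DIV 5, 9. Network spike duration (AxIS adaptive detector) recorded DIV 5/7/9/12, combined as trapezoidal AUC; loss direction vs DMSO.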

A short description of assay [12]: CCTE_Shafer_MEA_dev_network_spike_duration_std: CCTE's Neural Network Formation Assay for Standard Deviation of Network Spike Duration, Shafer Lab (AID 2284052).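 Further: area under curve of spike duration SD across recording days 5 to 12; hits are decreases in network spike duration SD versus DMSO vehicle.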 An outline of the steps:
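Rat cortical cultures, 1.5 x 10^5 cells/well, exposed continuously from plating to DIV 12 with media/compound renewal at DIV 5, 9. Spontaneous activity recorded DIV 5/7/9/12, AxIS adaptive spike detector; AUC across days; negative direction vs DMSO.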

A short description of assay [13]: CCTE_Shafer_MEA_dev_per_network_spike_spike_number_mean: CCTE's Neural Network Formation Assay for Mean Number of Spikes in a Network Spike, Shafer Lab (AID 2284053). An outline of the steps: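 Rat cortical primary cultures on 48-well MEA; compound from day 0, re-dosed with full media change DIV 5, 9. Recorded DIV 5, 7, 9, 12; spikes in 0.05 s window at network-spike peak ÷ total network spikes; AUC; loss vs DMSO.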

The nature of assay [14]: CCTE_Shafer_MEA_dev_per_network_spike_spike_percent: CCTE's Neural Network Formation Assay for Percent of Spikes in a Network Spike, Shafer Lab (AID 2284054). An outline of the steps:
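Developing networks of rat cortical neurons are dosed at day 0 and recorded extracellularly four times up to day 12. The endpoint is the area under the curve of percent spikes in network spikes, fitted in the negative direction relative to DMSO.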

Assay [15] can be described thus: CCTE_Shafer_MEA_dev_AB: CCTE's Alamar Blue Assay for Cytotoxicity in the Neural Network Formation Assay, Shafer Lab (AID 2284083; active means hit-call score of the fitted dose curve at least 0.9, where 1 is the maximum;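 further: resazurin reduction fluorescence as viability of cultured neurons; twelve days of exposure from plating with re-dosing on DIV 5 and 9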). An outline of the steps:
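Rat cortical primary cultures, 1.5 x 10^5 cells/well on MEA; continuous compound exposure over 12 days of network development, re-dosed with full medium change DIV 5 and 9. Alamar Blue fluorescence; loss of signal = cytotoxicity vs DMSO baseline.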
(The colour change of resazurin is a common sign of viable cells or microbes.)

Assay [16] can be described thus: CCTE_Shafer_MEA_dev_correlation_coefficient_mean: CCTE's Neural Network Formation Assay for Mean Correlation Coefficient, Shafer Lab (AID 2284093). An outline of the steps: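 Rat cortical cultures, 1.5 x 10^5 cells/well, dosed from day 0 for 12 days. Spontaneous spikes recorded DIV 5/7/9/12; electrode-pair correlation coefficients averaged, AUC taken. Fit in loss direction vs DMSO.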

The nature of assay [17]: UKN2_HCS_IMR90_neural_migration: University of Konstanz (UKN) Leist Lab Neural Crest Cell Migration Assay in human induced IMR90 Pluripotent Stem Cells (UKN2) (AID 2284204). As to conditions: actives raise or lower the signal. In short, it runs like this:
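Using a 96-well stopper format with PLO/laminin/fibronectin coating, neural crest cells from iPSC migrate in cytokine-supplemented N2-S medium; after 24 h, chemicals are applied for a further 24 h, then cells are imaged after dye staining.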

Assay [18] is described as follows: IUF_NPC1b_proliferation_BrdU_72hr: Leibniz Research Institute for Environmental Medicine (IUF) 72-hour Neural Progenitor Cell Bromodeoxyuridine (BrdU) Proliferation Assay (NPC1b) (AID 2284207). In short, it runs like this:
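Neural progenitor spheres of human fetal origin are treated for three days; BrdU added for the last 16 h is quantified by luminescence ELISA, with DMSO as baseline and EGF/FGF omission as positive control.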

The nature of assay [19]: IUF_NPC1a_proliferation_area_72hr: Leibniz Research Institute for Environmental Medicine (IUF) 72-hour Neural Progenitor Cell Proliferation Area Assay (NPC1a) (AID 2284208). In short, it runs like this:
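hNPC spheres (human fetal cortex, GW 16-19), one per poly-Hema U-bottom well; EGF+FGF medium; dosed day 0, no re-dosing; 72 h, 37C, 5% CO2; phase-contrast sphere area; DMSO = baseline; minus-GF = positive ctrl.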

Assay [20] is described as follows: IUF_NPC1_viability_72hr: Viability Assessment at 72 hours in the Leibniz Research Institute for Environmental Medicine (IUF) Neural Progenitor Cell Proliferation Assay (NPC1) (AID 2284209). An outline of the steps: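 Spheres of primary human neural progenitors were plated singly in proliferation medium and treated for 72 h. Mitochondrial reduction of resazurin was then measured by fluorescence and analysed against DMSO controls.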

Assay [21] in a line: CCTE_Mundy_HCI_Cortical_Synap_Neur_Matur_NeuriteSpotCountPerNeuriteLength: CCTE's Synaptogenesis and Neurite Maturation Assay in rat cortical cells for Neurite Spot Count per Neurite Length, Mundy Lab (AID 2284210). An outline of the steps: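 Neurite-associated synapse density (synaptophysin puncta per unit neurite length) is measured by fluorescence high-content imaging in rat cortical cultures treated from DIV 7 and fixed at DIV 12, with DMSO as negative control.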

Assay [22] is described as follows: CCTE_Mundy_HCI_Cortical_Synap_Neur_Matur_BPCount: CCTE's Synaptogenesis and Neurite Maturation Assay in rat cortical cells for Branch Point Count, Mundy Lab (AID 2284211). An outline of the steps:
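HCI read-out of branch points from MAP2/synaptophysin/Hoechst immunofluorescence; rat cortical cultures, AraC DIV 5, dosing DIV 7, fixed DIV 12; fit in positive direction vs DMSO baseline.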

Assay [23] can be described thus: CCTE_Mundy_HCI_Cortical_NOG_NeuriteCount: CCTE's Neurite Outgrowth Assay in rat cortical cells for Neurite Count, Mundy Lab (AID 2284212).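 Further: cells fixed about two days after chemical exposure began.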 An outline of the steps: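 Rat cortical primary cells; compound added 2 h post-plating, 1/10 dilution of working solution. Anti-betaIII-tubulin/AF488 ICC; ArrayScan neurite count vs DMSO.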
Assay [24] can be described thus: CCTE_Mundy_HCI_Cortical_NOG_NeuriteLength: CCTE's Neurite Outgrowth Assay in rat cortical cells for Neurite Length, Mundy Lab (AID 2284213). In short, it runs like this:
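First, rat primary cortical cells were plated and, 2 h later, given test chemical as a 1/10 dilution. Finally, βIII-tubulin immunostaining enabled automated imaging of neurite length.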

A word on the AC50: it is the concentration giving half of the maximal activity seen. With `CC(=O)N[C@@H](CC(=O)O)C(=O)O`, the outcome in [1], in assay [2], in assay [3], in [4], in assay [5] and in assay [6] was inactive. The result in assay [7], in [8], in assay [9], in assay [10], in assay [11] and in assay [12] was inactive. The molecule was called inactive in [13], in assay [14], in assay [15], in assay [16], in assay [17] and in assay [19]. Also, the call in assay [20], in [21], in [22], in assay [23] and in assay [24] was inactive. Further, the AC50 in assay [18] is 11.7 µM (active).
